# From PubChem BioAssay AID818 (SRMLSC, 2007)
# About 2,100 (1.5%) of roughly 140,000 compounds were called active. Many of the other results were omitted from the sample, so actives are more common in it than they were. Values without a mark were called inactive.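 Rule for the calls: active = viability at or under a set limit, the compound median less 4 SD (cut at about 6% in these data); inactive = the rest.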
# Experiment: primary screen for suppressors of beta-catenin knockout HCT116 cell growth, colon tumor, human (AID 818);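 note: 0% = Hyamine 1622 control at 20 µM and 100% = untreated cell control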
# Details: CellTiter-Glo, 60 h, at 10 µM, hits give low values
row,SMILES,viability
1,Cc1cccc(N2CCN(C(=O)c3cnn4c(C(F)F)cc(-c5ccccc5)nc34)CC2)c1C,2.3% (active)
2,C/C(=N\N1CCN(Cc2ccc(C)cc2)CC1)c1ccco1,99.1%
3,COCCNc1nc(N)c([N+](=O)[O-])c(NCCO)n1,98.5%
4,Cc1csc(NC(=S)Nc2cccc(Cl)c2)n1,26.5%
5,O=C1CCCCC(=O)c2ccccc2N1,101%
6,COc1ccc(C(CC(=O)O)NC(=O)Cc2ccccc2)cc1 (stereo not drawn),96.5%
7,CC1CCCC(NC(=O)COC(=O)[C@@H]2CC(O)CN2S(=O)(=O)c2ccc3c(c2)OCCO3)C1C (stereo partly drawn),96.2%
8,COC(=O)/C(=C1\Oc2ccc(C(C)(C)C)cc2S1)C(F)(F)F,102%
9,COC(=O)[C@@H]1CC[C@H](C)[C@@H](c2ccc(C)cc2)N1C(=O)c1ccc(/C=N/O[C@H](C)c2cn([C@@H]3COC[C@H]3O)nn2)cc1,86.4%
10,CCOC(=O)C1=C(C)N=c2s/c(=C\C(=O)OC)c(=O)n2C1c1ccc(OC)cc1 (stereo not drawn),98.8%
11,Cc1ccccc1C(CC(=O)c1cccs1)C(C#N)C#N (stereo not drawn),2.37% (active)
12,O=C(NC(=S)Nc1ccc2oc(=O)ccc2c1)c1ccc(-c2cccc(Cl)c2Cl)o1,101%
13,O=C1Nc2ccccc2C12Nc1ccccc1S2 (stereo not drawn),86.2%
14,CCC(C)(NC(=O)c1ccccn1)C(=O)NC1CCCCC1 (stereo not drawn),89.8%
15,CC(=O)Nc1ccc(NC(=S)NC(=O)c2ccc([N+](=O)[O-])c(C)c2)cc1,93.3%
16,OC(CNCC1CCCO1)Cn1c2ccc(Br)cc2c2cc(Br)ccc21 (stereo not drawn),1.48% (active)
17,CCOC(=O)NN1C(=O)c2ccccc2NC1c1cccc(O)c1 (stereo not drawn),106%
18,COc1ccc(Cl)cc1-n1c(C)cc(C(=O)OCC(=O)N2CC(=O)Nc3ccccc32)c1C,69.3%
19,COC(=O)Cc1ccc(NC(=S)NCc2ccc(Cl)cc2)cc1,84.8%
20,CCC1C(=O)c2ccccc2N(C)C1=O (stereo not drawn),88.1%
21,Cc1ccc(C(=O)Oc2coc(CSc3nnc(NC(=O)c4cccs4)s3)cc2=O)cc1C,96.1%
22,CCC(C)(C)C1CCC(=NNC(=O)c2ccc(Br)o2)CC1 (stereo not drawn),94.6%
23,CCC(=O)/C=C1\Sc2ccccc2N1CC,89%
24,Cc1cc(C)c(C#N)c(SCC(=O)NN2CC(=O)N(c3ccccc3F)CC2=O)n1,99.8%

row,SMILES,viability
1,O=C(O)C1CC=C(Cl)CC1C(=O)NCc1ccccc1 (stereo not drawn),90%
2,CCCN1C(=O)C(Cc2nc3ccccc3c(=O)n2-c2ccccc2)c2cc(C)ccc21 (stereo not drawn),74.7%
3,O=C(/C=C/NCc1ccc(F)cc1)c1ccccc1,87.5%
4,O=C1/C(=C\c2cccnc2)CN(Cc2ccccc2)C/C1=C\c1cccnc1,5.51% (active)
5,Cc1cccc(N2CCN(C(=O)c3ccccc3NC(=O)C3CCCCC3C(=O)O)CC2)c1 (stereo not drawn),93.7%
6,CNC(=O)c1csc(-c2ccccc2)n1,96.8%
7,O=C(NCCN1CCN(Cc2ccccc2)CC1)c1cc2c(=O)[nH]c3ccccc3c2s1,1.35% (active)
8,CC1=CC(C)(C)Nc2ccc(OC(=O)C(Cc3ccccc3)N3C(=O)C4CCCCC4C3=O)cc21 (stereo not drawn),44.7%
9,CCCCC(C(=O)OCC(=O)c1ccc(OC)cc1)N1C(=O)c2ccccc2C1=O (stereo not drawn),103%
10,COc1ccccc1NC(=O)CCCc1c[nH]c2ccccc12,101%
11,Cc1nc(SCc2ccc(F)cc2)c([N+](=O)[O-])[nH]1,89.8%
12,Cc1ccc(-c2csc(NNC(=O)c3ccccc3)n2)cc1,13.8%
13,COc1ccc(S(=O)(=O)Nc2ccc(O)c(Sc3nc4ccccc4s3)c2)cc1,82.2%
14,O=C(CC1NCCNC1=O)Nc1cc(Cl)cc(Cl)c1 (stereo not drawn),87.8%
15,COc1cccc(/C=N/NC(=O)CNC(=O)c2ccc(S(=O)(=O)N3CCOCC3)cc2)c1OC,90.8%
16,O=C(Nc1ccccc1)/C(=C/c1ccc([N+](=O)[O-])cc1)NC(=O)c1ccccc1,87.1%
17,CC(=O)N1CCN(c2cccc(C)c2C)CC1,99.9%
18,CN(C)S(=O)(=O)c1ccc(N2CCCC2=O)c([N+](=O)[O-])c1,83%
19,CCOc1cc(N2CCOCC2)c(OCC)cc1NC(=O)COC(=O)[C@H](Cc1c[nH]c2ccccc12)NC(C)=O,87.2%
20,CCOC(=O)c1cc2c(=O)n3ccccc3nc2n(CC(C)C)c1=NC(=O)c1c(-c2c(F)cccc2Cl)noc1C,66.4%
21,COc1cc(NC(=O)Nc2ccc(C)cc2)cc([N+](=O)[O-])c1,86.1%
22,O=C(CSc1nc2ccccc2[nH]1)N/N=C/C=C\c1ccccc1[N+](=O)[O-],57.4%
23,CCN(CC)c1ccc(/C=N/Nc2nc(C)cc(C)n2)c(O)c1,5.53% (active)
24,CC(Nc1nc(N2CCCC2)nc2ccccc12)c1ccccc1 (stereo not drawn),1.19% (active)

row,SMILES,viability
1,CCCCc1nc(NCCN)c(C#N)c2c1CSC(C)(C)C2,1.71% (active)
2,Cc1[nH]c(=O)c(C(=O)/C=C/c2ccccc2)c2c1CCCC2,2.53% (active)
3,CCCCCC(=O)Nc1ccc(S(=O)(=O)Nc2ccc(Cl)nn2)cc1,102%
4,Cc1nc(NCCN)c(C#N)c2c1COC(C)(C)C2,94.1%
5,Cc1ccc2c(c1)C(c1ccccc1)N(C(=O)c1ccc(S(=O)(=O)N3CCOCC3)cc1)CC(=O)N2 (stereo not drawn),94.9%
6,O=C(O)C1CC(=O)N(Cc2cccnc2)C1 (stereo not drawn),90.7%
7,COc1ccccc1/C=N\Nc1cc(C)nc(-n2nc(C)cc2C)n1,3.9% (active)
8,COc1ccc(OC(C)C(=O)NCCc2nc3ccccc3[nH]2)cc1 (stereo not drawn),99.8%
9,Cc1ccc(C(=O)NCC2CCCO2)o1 (stereo not drawn),106%
10,CCn1c(SCc2ccc(C)cc2)nnc1-c1nn(-c2ccccc2)ccc1=O,103%
11,Cc1ccc(-c2nc3c(cnn3-c3ccccc3)c(=O)o2)cc1,95.4%
12,CCc1nnc(NC(=O)/C=C/c2ccc(C)o2)s1,97.8%
13,CC(C)(C)SCCNC(=O)c1cccc([N+](=O)[O-])c1,97.8%
14,Cc1ccc(NC(=O)c2oc(=O)c3ccccc3c2-c2ccccc2)c(C)c1,38.7%
15,COc1ccc2nc(Nc3nc4ccc(NC(C)=O)cc4s3)sc2c1,2.25% (active)
16,CCN1CN(Cc2ccccc2)CNC1=S,94.5%
17,O=C(Nc1c2c(nc3ccccc13)CCCC2)c1ccccc1Br,83.6%
18,CC(=O)NS(=O)(=O)c1ccc(NC(=O)C2C3C=CC(C3)C2C(=O)O)cc1 (stereo not drawn),98.2%
19,Cc1ccc(O)c(-c2cc(C(=O)Nc3c(C)n(C)n(-c4ccccc4)c3=O)[nH]n2)c1,80.2%
20,COC1=CCC2([N+](=O)[O-])CN(CC(=O)O)CC1([N+](=O)[O-])C2 (stereo not drawn),99%
21,Cc1[nH]n(-c2ccc(Cl)cc2)c(=O)c1/C=N/n1c(C)nc2ccccc2c1=O,22.4%
22,Cc1ccc(-n2[nH]c(C)c(/C=N/NC(=O)c3cccc([N+](=O)[O-])c3)c2=O)cc1C,3.51% (active)
23,CSc1nc2ccccc2cc1/C=C(\C#N)c1ccc(Cl)cc1Cl,4.22% (active)
24,NNc1nc2c(Cl)cccc2s1,83.6%

row,SMILES,viability
1,O=C(COC(=O)c1cc([N+](=O)[O-])ccc1NCc1ccccc1)NC1CCCCC1,45.6%
2,O=C1c2ccccc2NC(c2ccc(-c3cccc(Cl)c3)o2)N1O (stereo not drawn),2.84% (active)
3,CCN1CCN(C(c2cccnc2)c2cc(Cl)c3cccnc3c2O)CC1 (stereo not drawn),45.3%
4,COc1ccc(/C(C)=N/NC(=O)CCC(=O)Nc2ccc(Cl)cc2Cl)c(OC)c1,91.2%
5,CC(=O)Nc1ccc(NC(=O)C(C)OC(=O)c2ccccc2C(=O)c2ccc(Cl)c([N+](=O)[O-])c2)cc1 (stereo not drawn),8.71%
6,O=[N+]([O-])c1c(NCCO)cc(Sc2nc3ccccc3s2)c2nonc12,1.67% (active)
7,Cc1c(Cl)c([N+](=O)[O-])nn1CCCC(=O)Nc1cc(Cl)ccc1Cl,91.2%
8,O=c1[nH]n(-c2cccc(Cl)c2)c2ncccc12,85.9%
9,Nc1nc(SCC(=O)NNc2c(Cl)cc(Cl)cc2Cl)n[nH]1,98.6%
10,Cc1cc(C)c2nc(SCCC#N)nc(C)c2c1,109%
11,COc1ccc(CC(=O)Nc2ccc(C(=O)NC(C)(C)C)cc2)cc1,84.5%
12,c1ccc(C2CNCc3c2ccc2ccccc32)cc1 (stereo not drawn),11.3%
13,CCC(C(=O)OCCN(CC)CC)c1ccccc1 (stereo not drawn),106%
14,CC(C)n1c(C(O)c2ccccc2)nc2ccccc21 (stereo not drawn),110%
15,Cc1ccc2[nH]cc(CCNC(=O)c3ccc([N+](=O)[O-])cc3)c2c1,106%
16,CCc1ccc2c(c1)C1(NN=C(c3ccccc3)S1)C(=O)N2 (stereo not drawn),4.17% (active)
17,Clc1cccc(CN2COc3c(cc(Cl)c4cccnc34)C2)c1,3.67% (active)
18,Cc1cc(C(C)(C)C)cc(C)c1N,100%
19,Cn1cc(/C=C/c2nc3ccccc3c(=O)n2-c2cccc([N+](=O)[O-])c2)c2ccccc21,66.3%
20,CN(CC(=O)Nc1ccc(S(=O)(=O)N2CCCC2)cc1)Cc1ccc(Cl)c(Cl)c1,65.4%
21,COc1cccc2sc(Nc3nc(C)c(C(C)=O)s3)nc12,5.29% (active)
